Results from PubChem BioAssay AID1159580 (chemical genetic matrix, 2015).
The campaign covered roughly 5,500 compounds. About 2,000 (36%) were called active. About 18% were inconclusive and are not listed. Rule as the data show it: active = normalized growth mostly below about 0.91 (no sharp cut-off); inconclusive = no clear call, values can overlap the other calls; inactive = mostly above about 0.92. This is one part of the list.

Assay: chemical genetic growth profiling, strain panel (AID 1159580);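 also: tested at 20 µM; growth read once vehicle control cultures reached saturation at 30 °C; 1 = growth at the plate median or of vehicle wells; lower values mean less growth of the strain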
Conditions: growth OD

Measured: normalized growth

CCCCCCOc1ccccc1C(N)=O
inactive: S. cerevisiae deletion strains, locus YKR026C, strain gcn3, stronger effect = lower value 0.948 | S. cerevisiae deletion strains, locus YKR091W, strain srl3, stronger effect = lower value 0.953 | S. cerevisiae deletion strains, locus YLL041C, strain sdh2, stronger effect = lower value 0.94 | S. cerevisiae deletion strains, locus YLR039C, strain RIC1, stronger effect = lower value 1.04 | S. cerevisiae deletion strains, locus YLR262C, strain YPT6 (second series), stronger effect = lower value 1.11 | S. cerevisiae deletion strains, locus YLR262C, strain YPT6, stronger effect = lower value 0.921 | S. cerevisiae deletion strains, locus YLR357W, strain rsc2, stronger effect = lower value 1.07 | S. cerevisiae deletion strains, locus YLR370C, strain arc18, stronger effect = lower value 0.932 | S. cerevisiae deletion strains, locus YLR384C, strain iki3, stronger effect = lower value 0.959 | S. cerevisiae deletion strains, locus YMR129W, stronger effect = lower value 0.945 | S. cerevisiae deletion strains, locus YMR231W, strain pep5, stronger effect = lower value 0.979 | S. cerevisiae deletion strains, locus YNL183C, strain NPR1, stronger effect = lower value 0.869 | S. cerevisiae deletion strains, locus YNL322C, strain KRE1 (second series), stronger effect = lower value 0.978 | S. cerevisiae deletion strains, locus YNR049C, strain mso1, stronger effect = lower value 0.942 | S. cerevisiae deletion strains, locus YOL012C, strain htz1 0.5 | S. cerevisiae deletion strains, locus YOR001W, strain rrp6, stronger effect = lower value 0.904 | S. cerevisiae deletion strains, locus YOR080W, strain dia2, stronger effect = lower value 0.951 | S. cerevisiae deletion strains, locus YOR231W, strain MKK1, stronger effect = lower value 0.877 | S. cerevisiae deletion strains, locus YOR265W, strain rbl2, stronger effect = lower value 0.929 | S. cerevisiae deletion strains, locus YOR290C, strain snf2, stronger effect = lower value 0.87 | S. cerevisiae deletion strains, locus YPL106C, strain sse1, stronger effect = lower value 1.01 | S. cerevisiae deletion strains, locus YPL240C, strain hsp82, stronger effect = lower value 0.945 | S. cerevisiae deletion strains, locus YPL256C, strain CLN2, stronger effect = lower value 0.864
active: S. cerevisiae deletion strains, locus YJR043C, strain POL32, stronger effect = lower value 0.529 | S. cerevisiae deletion strains, locus YJR066W, strain TOR1, stronger effect = lower value 0.815 | S. cerevisiae deletion strains, locus YKL009W, strain mrt4, stronger effect = lower value 0.768 | S. cerevisiae deletion strains, locus YKL068W, stronger effect = lower value 0.851 | S. cerevisiae deletion strains, locus YKL085W, strain MDH1 (second series), stronger effect = lower value 0.826 | S. cerevisiae deletion strains, locus YKL085W, strain MDH1, stronger effect = lower value 0.826 | S. cerevisiae deletion strains, locus YKL160W, strain elf1, stronger effect = lower value 0.883 | S. cerevisiae deletion strains, locus YKL190W, strain CNB1, stronger effect = lower value 0.281 | S. cerevisiae deletion strains, locus YKR001C, strain vps1, stronger effect = lower value 0.678 | S. cerevisiae deletion strains, locus YLL001W, strain dnm1, stronger effect = lower value 0.887 | S. cerevisiae deletion strains, locus YLL026W, stronger effect = lower value 0.877 | S. cerevisiae deletion strains, locus YLR027C, strain aat2, stronger effect = lower value 0.898 | S. cerevisiae deletion strains, locus YLR058C, strain SHM2, stronger effect = lower value 0.641 | S. cerevisiae deletion strains, locus YLR102C, strain apc9, stronger effect = lower value 0.667 | S. cerevisiae deletion strains, locus YLR113W, strain HOG1, stronger effect = lower value 0.85 | S. cerevisiae deletion strains, locus YLR221C, strain rsa3, stronger effect = lower value 0.845 | S. cerevisiae deletion strains, locus YLR258W, strain gsy2, stronger effect = lower value 0.862 | S. cerevisiae deletion strains, locus YLR268W, strain sec22, stronger effect = lower value 0.308 | S. cerevisiae deletion strains, locus YLR320W, strain mms22, stronger effect = lower value 0.59 | S. cerevisiae deletion strains, locus YLR330W, strain CHS5, stronger effect = lower value 0.355 | S. cerevisiae deletion strains, locus YLR342W, strain FKS1 (second series), stronger effect = lower value 0.366 | S. cerevisiae deletion strains, locus YLR342W, strain FKS1, stronger effect = lower value 0.859 | S. cerevisiae deletion strains, locus YLR371W, strain rom2, stronger effect = lower value 0.566 | S. cerevisiae deletion strains, locus YLR418C, strain cdc73, stronger effect = lower value 0.207 | S. cerevisiae deletion strains, locus YML016C, strain PPZ1, stronger effect = lower value 0.822 | S. cerevisiae deletion strains, locus YML032C, strain rad52, stronger effect = lower value 0.526 | S. cerevisiae deletion strains, locus YML120C, strain ndi1, stronger effect = lower value 0.857 | S. cerevisiae deletion strains, locus YML124C, strain tub3, stronger effect = lower value 0.725 | S. cerevisiae deletion strains, locus YMR058W, strain fet3, stronger effect = lower value 0.807 | S. cerevisiae deletion strains, locus YMR078C, strain ctf18, stronger effect = lower value 0.361 | S. cerevisiae deletion strains, locus YMR125W, strain sto1, stronger effect = lower value 0.785 | S. cerevisiae deletion strains, locus YMR205C, strain PFK2, stronger effect = lower value 0.835 | S. cerevisiae deletion strains, locus YMR223W, strain ubp8, stronger effect = lower value 0.55 | S. cerevisiae deletion strains, locus YMR307W, strain GAS1, stronger effect = lower value 0.457 | S. cerevisiae deletion strains, locus YNL067W, strain RPL9B, stronger effect = lower value 0.599 | S. cerevisiae deletion strains, locus YNL071W, strain lat1, stronger effect = lower value 0.57 | S. cerevisiae deletion strains, locus YNL153C, strain GIM3, stronger effect = lower value 0.502 | S. cerevisiae deletion strains, locus YNL209W, strain ssb2, stronger effect = lower value 0.902 | S. cerevisiae deletion strains, locus YNL233W, strain BNI4, stronger effect = lower value 0.326 | S. cerevisiae deletion strains, locus YNL248C, strain rpa49, stronger effect = lower value 0.865 | S. cerevisiae deletion strains, locus YNL250W, strain rad50, stronger effect = lower value 0.871 | S. cerevisiae deletion strains, locus YNL271C, strain bni1, stronger effect = lower value 0.696 | S. cerevisiae deletion strains, locus YNL298W, strain CLA4, stronger effect = lower value 0.778 | S. cerevisiae deletion strains, locus YNL307C, strain MCK1, stronger effect = lower value 0.0873 | S. cerevisiae deletion strains, locus YNL322C, strain KRE1, stronger effect = lower value 0.705 | S. cerevisiae deletion strains, locus YNR052C, strain pop2, stronger effect = lower value 0.797 | S. cerevisiae deletion strains, locus YOL006C, strain TOP1, stronger effect = lower value 0.135 | S. cerevisiae deletion strains, locus YOL147C, strain pex11, stronger effect = lower value 0.243 | S. cerevisiae deletion strains, locus YOR061W, strain CKA2, stronger effect = lower value 0.794 | S. cerevisiae deletion strains, locus YOR069W, strain VPS5, stronger effect = lower value 0.798 | S. cerevisiae deletion strains, locus YOR070C, strain gyp1, stronger effect = lower value 0.891 | S. cerevisiae deletion strains, locus YOR083W, strain WHI5, stronger effect = lower value 0.855 | S. cerevisiae deletion strains, locus YOR106W, strain vam3, stronger effect = lower value 0.861 | S. cerevisiae deletion strains, locus YOR136W, strain idh2, stronger effect = lower value 0.719 | S. cerevisiae deletion strains, locus YOR144C, strain elg1, stronger effect = lower value 0.485 | S. cerevisiae deletion strains, locus YOR184W, strain ser1, stronger effect = lower value 0.187 | S. cerevisiae deletion strains, locus YOR270C, strain vph1, stronger effect = lower value 0.446 | S. cerevisiae deletion strains, locus YOR316C, strain cot1, stronger effect = lower value 0.567 | S. cerevisiae deletion strains, locus YPL051W, strain arl3, stronger effect = lower value 0.878 | S. cerevisiae deletion strains, locus YPL078C, strain atp4, stronger effect = lower value 0.729 | S. cerevisiae deletion strains, locus YPR119W, strain clb2, stronger effect = lower value 0.625 | S. cerevisiae deletion strains, locus YPR141C, strain kar3, stronger effect = lower value 0.825 | S. cerevisiae deletion strains, locus YPR163C, strain tif3, stronger effect = lower value 0.142 | S. cerevisiae deletion strains, locus YPR167C, strain met16, stronger effect = lower value 0.627 | S. cerevisiae deletion strains, strain wtn01, stronger effect = lower value 0.444 | S. cerevisiae strains, strain wild type, stronger effect = lower value 0.559
